Here are results for 37 molecules from PubChem BioAssay (Tox21).

Inconclusive results are not listed. Where a call stands in place of a potency, no number is given. More than one record can exist for a structure, and the calls need not agree. Active and inactive are the calls of the source. The call rests on the fitted dose curve; in most records, active means well fitted curve in the direction sought with a large enough effect in the repeat runs; inconclusive means weak or mixed curves; inactive means no such curve, though single readings can be large; an effect the other way counts as inactive or inconclusive.

The first experiment can be described thus: qHTS RealTime-Glo MT Cell Viability Assay in HepG2 cells - 40 hour (AID 1224870). Further: nearly all actives have a fitted effect of over 50% in size. Particulars: RealTime-Glo luminescence; series mostly up to 76.8 µM; activity change, negative = cytotoxic: at the top concentration. Put shortly:
(§1)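 HepG2 cells mixed with RealTime-Glo MT reagents (NanoLuc plus cell-permeant prosubstrate) were seeded at 600 cells/well, incubated 5 h at 37 C/5% CO2, then pinned with compounds in DMSO; nonlytic luminescence tracked viability during 40 h treatment.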
Background: Quantitative high-throughput screening tests each substance at several concentrations.
With `CCCCCCC=O`, the molecule was classed as inactive.
With `CC(CCl)OP(=O)(OC(C)CCl)OC(C)CCl` (configuration not stated), the outcome was inactive.
With `CCCCCCCCCCCC(=O)OC`, the molecule was classed as inactive.
On the same count and under the same terms, the same measure for `COC(=O)c1cccnc1`: “inactive”; for `C=CCc1ccc(OC)c(OC)c1`: “inactive”; for `CCCCCCCCCCCCCCCC(=O)OC(C)C`: “inactive”.

The nature of another experiment: A CellTox Green Cytotoxicity Assay to monitor cytotoxicity in HEK293 cells - 40 hour (AID 1224871). Further: nearly all actives have a fitted effect of over 45% in size. The conditions noted are these: CellTox Green fluorescence; series mostly up to 76.8 µM; cytotoxicity increase: at the top concentration. Put shortly: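 Tox21 screen in HEK293: membrane-impermeant cyanine dye fluoresces on binding dead-cell DNA; compound pinned 5 h post-seeding, plates held at 37 C, signal read repeatedly through 40 h.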
`CC1(C)NC(=O)NC1=O`: the Potency entry was “inactive”.
Same read-out and setting: as for `CCCCCCCCCCN`, the entry is “inactive”.
`C[Si]1(C)O[Si](C)(C)O[Si](C)(C)O[Si](C)(C)O1`: the Potency entry was “inactive”.
In the case of `O=C(O)/C=C/C(=O)O`, the Potency entry was “inactive”.
With `CC(C)OC(=O)COc1ccc(Cl)cc1Cl`, the Potency result is “inactive”.
With `O=C(OCC1CCC2OC2C1)C1CCC2OC2C1` (configuration not stated), the Potency entry was “inactive”.
With `O=C1c2ccccc2CCc2ccccc21`, the “cytotoxicity increase” value is -19% [at 35.3 µM] (inactive).
Consider `Nc1nc(N)nc(-c2ccccc2)n1`, for which the Potency entry is “inactive”.
For the molecule `C[C@]12CC[C@@H]3c4ccc(O)cc4CC[C@H]3[C@@H]1C[C@@H](O)[C@@H]2O`, the Potency result was “inactive”.
Same read-out and setting: as for `CCO[Si](CCC#N)(OCC)OCC`, the entry is “inactive”; as for `O=C1CCCC1`, “inactive”; as for `O=C(O)c1ccc(S(=O)(=O)N(Cl)Cl)cc1`, “inactive”.
The same measure, in the same setting: the same measure for `CCCCCCCCCCCCCCCCO`: “inactive”.
Regarding `CC(C)CC(=O)CC(C)CC(C)C` (configuration not stated), the Potency result is “inactive”.
As to `C=C(C)CNCC`, the Potency result was “inactive”.
Take `CNC(=O)Oc1ccc2c(c1)[C@]1(C)CCN(C)[C@@H]1N2C`: the Potency result is “inactive”.
Take `C=Cc1ccc(C)cc1`: the Potency result is “inactive”.
Same read-out and setting: as for `O=c1[nH]cnc2[nH]ncc12`, the entry is “inactive”; as for `CCOCC(=O)O`, “inactive”; as for `COc1ccccc1OCC(O)CO` (configuration not stated), “inactive”.
Same read-out and setting: the same measure for `CCCCCCCC=O`: “inactive”.
Turning to `CC(=O)Oc1ccc(C)cc1`, the Potency entry was “inactive”.
For the molecule `CSc1ccc(Cl)cc1`, the “cytotoxicity increase” value is -6.74% (inactive).
Take `CN1C(=O)CC[C@H]1c1cccnc1`: the Potency result is “inactive”.
With `C=CC(=O)OCCC(=O)O`, the Potency result was “inactive”.
Turning to `CNC(=S)N(C)C`, the Potency entry was “inactive”.
The same measure, in the same setting: as for `CCCOC(=O)c1ccccc1`, the entry is “inactive”; as for `Cc1ccc(S(=O)(=O)N=C=O)cc1`, “inactive”.
Same read-out and setting: the same measure for `Cc1ccc(C(C)C)c(O)c1`: “inactive”.
Same read-out and setting: the same measure for `CCNc1cccc(C)c1`: “inactive”.
Turning to `CCCCOC(=O)c1ccc(N)cc1`, the Potency entry was “inactive”.
On to `CCCCCCC=O`, for which the “cytotoxicity increase” value was -1.59% (inactive).
As for `CC(CCl)OP(=O)(OC(C)CCl)OC(C)CCl` (configuration not stated), the Potency result was “inactive”.
On the same count and under the same terms, the same measure for `CCCCCCCCCCCC(=O)OC`: “inactive”; for `COC(=O)c1cccnc1`: “inactive”; for `C=CCc1ccc(OC)c(OC)c1`: “inactive”.
The same measure, in the same setting: as for `CCCCCCCCCCCCCCCC(=O)OC(C)C`, the entry is “inactive”.

A further experiment in a line: qHTS RealTime-Glo MT Cell Viability Assay in HEK293 cells - 16 hour (AID 1224872). Further: nearly all actives have a fitted effect of over 50% in size. Further: potency means the concentration at half of the fitted maximal effect. On activity change, negative = cytotoxicity: top concentration of the series differs between compounds. Particulars: RealTime-Glo luminescence; series mostly up to 76.8 µM; activity change, negative = cytotoxicity: at the top concentration. Put shortly: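 HEK293 cells were seeded at 600 cells/well together with NanoLuc luciferase and cell-permeant prosubstrate, preincubated 5 h at 37 C/5% CO2, then given compound in DMSO by pintool. Luminescence from viable-cell prosubstrate reduction was read repeatedly over 40 h.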
As to `CC1(C)NC(=O)NC1=O`, the Potency entry is “inactive”.
As to `CCCCCCCCCCN`, the Potency entry was “inactive”.
Still for that read-out and setting: as for `C[Si]1(C)O[Si](C)(C)O[Si](C)(C)O[Si](C)(C)O1`, the entry is “inactive”.
The same measure, in the same setting: as for `O=C(O)/C=C/C(=O)O`, the entry is “inactive”; as for `CC(C)OC(=O)COc1ccc(Cl)cc1Cl`, “inactive”; as for `O=C(OCC1CCC2OC2C1)C1CCC2OC2C1` (configuration not stated), “inactive”.
Same read-out and setting: as for `O=C1c2ccccc2CCc2ccccc21`, the entry is “inactive”.
`Nc1nc(N)nc(-c2ccccc2)n1`: the Potency result was “inactive”.
The same measure, in the same setting: as for `C[C@]12CC[C@@H]3c4ccc(O)cc4CC[C@H]3[C@@H]1C[C@@H](O)[C@@H]2O`, the entry is “inactive”; as for `CCO[Si](CCC#N)(OCC)OCC`, “inactive”; as for `O=C1CCCC1`, “inactive”.
Turning to `O=C(O)c1ccc(S(=O)(=O)N(Cl)Cl)cc1`, the Potency is 49.3 µM (active) and inactive.
Turning to `CCCCCCCCCCCCCCCCO`, the Potency entry is “inactive”.
Consider `CC(C)CC(=O)CC(C)CC(C)C` (configuration not stated), for which the “activity change, negative = cytotoxicity” value is 5.97% (inactive).
As for `C=C(C)CNCC`, the Potency result is “inactive”.
Regarding `CNC(=O)Oc1ccc2c(c1)[C@]1(C)CCN(C)[C@@H]1N2C`, the Potency result is “inactive”.
As to `C=Cc1ccc(C)cc1`, the Potency entry was “inactive”.
On to `O=c1[nH]cnc2[nH]ncc12`, for which the Potency entry was “inactive”.
The same measure, in the same setting: as for `CCOCC(=O)O`, the entry is “inactive”.
Regarding `COc1ccccc1OCC(O)CO` (configuration not stated), the Potency entry is “inactive”.
For `CCCCCCCC=O`, the Potency entry was “inactive”.
For `CC(=O)Oc1ccc(C)cc1`, the Potency entry was “inactive”.
On the same count and under the same terms, the same measure for `CSc1ccc(Cl)cc1`: “inactive”.
For `CN1C(=O)CC[C@H]1c1cccnc1`, the Potency entry is “inactive”.
Take `C=CC(=O)OCCC(=O)O`: the Potency entry is “inactive”.
Turning to `CNC(=S)N(C)C`, the “activity change, negative = cytotoxicity” value was -3.07% (inactive).
`CCCOC(=O)c1ccccc1`: the Potency result was “inactive”.
On the same count and under the same terms, the same measure for `Cc1ccc(S(=O)(=O)N=C=O)cc1`: “inactive”; for `Cc1ccc(C(C)C)c(O)c1`: “inactive”; for `CCNc1cccc(C)c1`: “inactive”.
Turning to `CCCCOC(=O)c1ccc(N)cc1`, the “activity change, negative = cytotoxicity” value was -1.63% (inactive).
Regarding `CCCCCCC=O`, the Potency result is “inactive”.
On to `CC(CCl)OP(=O)(OC(C)CCl)OC(C)CCl` (configuration not stated), for which the “activity change, negative = cytotoxicity” value was -3.48% (inactive).
On to `CCCCCCCCCCCC(=O)OC`, for which the Potency result is “inactive”.
Still for that read-out and setting: the same measure for `COC(=O)c1cccnc1`: “inactive”; for `C=CCc1ccc(OC)c(OC)c1`: “inactive”.
For `CCCCCCCCCCCCCCCC(=O)OC(C)C`, the Potency result was “inactive”.

The nature of a further experiment: qHTS RealTime-Glo MT Cell Viability Assay in HepG2 cells - 8 hour (AID 1224873). Further: nearly all actives have a fitted effect of over 55% in size. The conditions noted are these: RealTime-Glo luminescence; series mostly up to 76.8 µM; viability change, negative = cytotoxic: at the top concentration. Put shortly:
as §1
In the case of `CC1(C)NC(=O)NC1=O`, the Potency entry was “inactive”.
On the same count and under the same terms, the same measure for `CCCCCCCCCCN`: “inactive”; for `C[Si]1(C)O[Si](C)(C)O[Si](C)(C)O[Si](C)(C)O1`: “inactive”; for `O=C(O)/C=C/C(=O)O`: “inactive”.
Still for that read-out and setting: as for `CC(C)OC(=O)COc1ccc(Cl)cc1Cl`, the entry is “inactive”; as for `O=C(OCC1CCC2OC2C1)C1CCC2OC2C1` (configuration not stated), “inactive”.
`O=C1c2ccccc2CCc2ccccc21`: the Potency result was “inactive”.
Still for that read-out and setting: as for `Nc1nc(N)nc(-c2ccccc2)n1`, the entry is “inactive”.
With `C[C@]12CC[C@@H]3c4ccc(O)cc4CC[C@H]3[C@@H]1C[C@@H](O)[C@@H]2O`, the Potency result is “inactive”.
As to `CCO[Si](CCC#N)(OCC)OCC`, the Potency entry was “inactive”.
Regarding `O=C1CCCC1`, the Potency entry was “inactive”.
Take `O=C(O)c1ccc(S(=O)(=O)N(Cl)Cl)cc1`: the Potency entry was “inactive”.
As for `CCCCCCCCCCCCCCCCO`, the Potency entry was “inactive”.
As for `CC(C)CC(=O)CC(C)CC(C)C` (configuration not stated), the Potency result is “inactive”.
Same read-out and setting: the same measure for `C=C(C)CNCC`: “inactive”; for `CNC(=O)Oc1ccc2c(c1)[C@]1(C)CCN(C)[C@@H]1N2C`: “inactive”.
For the molecule `C=Cc1ccc(C)cc1`, the Potency entry is “inactive”.
With `O=c1[nH]cnc2[nH]ncc12`, the Potency entry was “inactive”.
On the same count and under the same terms, the same measure for `CCOCC(=O)O`: “inactive”.
As for `COc1ccccc1OCC(O)CO` (configuration not stated), the Potency entry was “inactive”.
Same read-out and setting: as for `CCCCCCCC=O`, the entry is “inactive”; as for `CC(=O)Oc1ccc(C)cc1`, “inactive”.
Regarding `CSc1ccc(Cl)cc1`, the Potency entry is “inactive”.
On to `CN1C(=O)CC[C@H]1c1cccnc1`, for which the Potency result is “inactive”.
On the same count and under the same terms, the same measure for `C=CC(=O)OCCC(=O)O`: “inactive”; for `CNC(=S)N(C)C`: “inactive”; for `CCCOC(=O)c1ccccc1`: “inactive”.
On to `Cc1ccc(S(=O)(=O)N=C=O)cc1`, for which the Potency entry was “inactive”.
Still for that read-out and setting: as for `Cc1ccc(C(C)C)c(O)c1`, the entry is “inactive”; as for `CCNc1cccc(C)c1`, “inactive”; as for `CCCCOC(=O)c1ccc(N)cc1`, “inactive”.
The same measure, in the same setting: as for `CCCCCCC=O`, the entry is “inactive”; as for `CC(CCl)OP(=O)(OC(C)CCl)OC(C)CCl` (configuration not stated), “inactive”; as for `CCCCCCCCCCCC(=O)OC`, “inactive”.
On the same count and under the same terms, the same measure for `COC(=O)c1cccnc1`: “inactive”.
On to `C=CCc1ccc(OC)c(OC)c1`, for which the Potency result is “inactive”.
`CCCCCCCCCCCCCCCC(=O)OC(C)C`: the Potency result was “inactive”.
